Experimental data: PubChem BioAssay (NCATS)
Where “and” joins values, the source holds several entries; their conditions need not be identical. Equal values may be shown once. Inconclusive results are not listed. A call without a number means that no potency is given here. Values without a mark were called inactive. Calls of active or inactive are those of the source. Calls come from the whole dose curve; as a rule, active = well fitted curve in the direction sought with a large enough effect; inconclusive = small, poorly fitted or top-dose-only effect, or another doubt; inactive = no such curve, though single readings can be large; an effect the other way counts as inactive or inconclusive.

How the values were obtained:
[1] = biological target: Cellular tumor antigen p53 (Homo sapiens) (UniProt P04637); experiment: Primary qHTS for small molecule compounds that upregulate eGFP-tagged delta133p53alpha (in N-terminal) cells. (AID 2060322); settings: NCI-H358 eGFP-delta133p53alpha fluorescence, 24 h; activation: hits give high values; note: nearly all actives have a fitted effect of over 75% in size; note: potency is the fitted concentration of half-maximal effect; for activation: series mostly up to about 56 µM
Method in brief: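 NCI-H358 cells pre-induced 24 h with 10 ng/ml doxycycline to express N-terminal eGFP-delta133p53alpha, then dosed 24 h at 37C without doxycycline; fixed, Hoechst-stained, GFP intensity by laser scanning cytometry, normalized to DMSO (0%) and 57.5 uM 5-azacytidine (100%).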

[2] = biological target: Aldehyde dehydrogenase, mitochondrial (Homo sapiens) (UniProt P05091); experiment: qHTS for Inhibitors of the Aldehyde Dehydrogenase Family (ALDH2) Primary screen (AID 2061308); note: nearly all actives have a fitted effect of over 55% in size
[3] = biological target: Retinaldehyde dehydrogenase 3 (Homo sapiens) (UniProt P47895); experiment: qHTS for Inhibitors of the Aldehyde Dehydrogenase Family (ALDH1A3) Primary screen (AID 2061315)

Cellular tumor antigen p53 (Homo sapiens), sequence (P04637 whole entry, looked up): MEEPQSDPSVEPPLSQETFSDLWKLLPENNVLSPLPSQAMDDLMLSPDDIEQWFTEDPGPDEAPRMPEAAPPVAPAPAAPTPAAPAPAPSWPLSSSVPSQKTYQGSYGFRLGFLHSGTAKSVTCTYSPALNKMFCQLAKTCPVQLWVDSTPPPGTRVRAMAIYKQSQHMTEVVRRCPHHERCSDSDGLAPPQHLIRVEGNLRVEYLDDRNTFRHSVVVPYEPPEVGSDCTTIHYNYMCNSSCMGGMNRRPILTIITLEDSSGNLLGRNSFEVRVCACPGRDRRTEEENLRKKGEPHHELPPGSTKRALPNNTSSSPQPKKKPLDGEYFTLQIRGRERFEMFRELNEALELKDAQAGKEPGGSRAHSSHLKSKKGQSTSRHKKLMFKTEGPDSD

| Compound | activation [1] | Potency [2] | Potency [3] | Potency [1] |
| --- | --- | --- | --- | --- |
| COC(=O)C1(O)C(OC(C)=O)CCC2C3(CC(c4ccoc4)OC3=O)C(C)=CCC21C(=O)OC (stereo not drawn) | 9.82% | inactive | inactive |  |
| COc1nc2sc(C(=O)NC3CC3)c(N)c2c(C)c1Cl | -6.33% | inactive | inactive |  |
| Cc1cccc(Nc2cc(Cl)nc(SCC(=O)O)n2)c1C | 23.4% and 14.3% | inactive | inactive |  |
| COC(=O)c1cc(OC)cc(OC)c1C(=O)c1c(OC)cc2c(c1O)C1CCC(O)C(C)(O2)O1 (stereo not drawn) | 25.2% | inactive | inactive |  |
| NC(=O)NCCCC(NC(=O)Cc1ccccc1)C(=O)O (stereo not drawn) | -1.79% | inactive | inactive |  |
| CCCN1CCC(c2cccc(S(C)(=O)=O)c2)CC1 | -11.9% | inactive | inactive |  |
| CC1(C(=O)O)CCCC2(C)C3CCC4CC3(CCC12)CC4C(=O)O (stereo not drawn) | -3.05% | inactive | inactive |  |
| COC(=O)C1(C)c2[nH]c3ccccc3c2CCN1C(=O)CCl (stereo not drawn) |  | inactive | inactive | 30.1 µM (active) |
| C=CC1(C)C=C2CC[C@H]3[C@@](C)(C(=O)O)CCC[C@]3(C)C2CC1 (stereo partly drawn) | -0.763% | inactive | inactive |  |
| C[N+]1(C)[C@@H]2C[C@@H](OC(=O)C(O)(c3cccs3)c3cccs3)C[C@H]1[C@@H]1O[C@@H]12 | 8.63% | inactive | inactive |  |
| C/C(=C\CCC(C(=O)O)C1CCC2(C)C3=C(CCC12C)C1(C)CCC(=O)C(C)(C)C1CC3)C(=O)O (stereo not drawn) | 1.53% | inactive | inactive |  |
